Data taken from PubChem BioAssay (EPA / NIEHS).
Where a structure was tested more than once in an assay, its records may differ in their call. Activity calls are given as the source filed them. Rule for the calls: active = hit-call score of the fitted dose curve at least 0.9, where 1 is the maximum; inactive = score below 0.9.

Experiments:
[1] = ATG_M_32_CIS: Attagene CIS-FACTORIAL HepG2 Assay for M32 Transcription Factor (Internal Marker) (AID 2282949); settings: HepG2 Attagene cis-factorial M32 reporter, mRNA; actives raise or lower the signal;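 note: background control marker of the multiplexed CIS panel rather than a real target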
How it was run: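 Transient MRTU transfection of HepG2; 24 h compound treatment; TriZol RNA, oligo(dT) RT, reporter PCR, 6-FAM primer extension, HpaI cut, CE. Gain/loss of signal vs DMSO.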

[2] = ATG_M_06_CIS: Attagene CIS-FACTORIAL HepG2 Assay for M06 Transcription Factor (Internal Marker) (AID 2282950); settings: HepG2 Attagene CIS-FACTORIAL M06 internal marker reporter; actives raise or lower the signal
How it was run: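 Measured 24 h post-dosing in transiently transfected HepG2 cells, this internal-marker endpoint reports reporter mRNA via RT-PCR with fluorescent primer extension and capillary electrophoresis. DMSO served as negative control and baseline for bidirectional fitting.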

[3] = target: Hypoxia-inducible factor 1-alpha (Homo sapiens) (UniProt Q16665); assay: ATG_HIF1a_CIS: Attagene CIS-FACTORIAL HepG2 Assay for human Hypoxia Inducible Factor 1 (HIF1A) (AID 2282951); settings: HepG2 Attagene cis-factorial HIF1a reporter transcription; actives raise or lower the signal
Sequence of Hypoxia-inducible factor 1-alpha (Homo sapiens) (Q16665 whole entry, looked up): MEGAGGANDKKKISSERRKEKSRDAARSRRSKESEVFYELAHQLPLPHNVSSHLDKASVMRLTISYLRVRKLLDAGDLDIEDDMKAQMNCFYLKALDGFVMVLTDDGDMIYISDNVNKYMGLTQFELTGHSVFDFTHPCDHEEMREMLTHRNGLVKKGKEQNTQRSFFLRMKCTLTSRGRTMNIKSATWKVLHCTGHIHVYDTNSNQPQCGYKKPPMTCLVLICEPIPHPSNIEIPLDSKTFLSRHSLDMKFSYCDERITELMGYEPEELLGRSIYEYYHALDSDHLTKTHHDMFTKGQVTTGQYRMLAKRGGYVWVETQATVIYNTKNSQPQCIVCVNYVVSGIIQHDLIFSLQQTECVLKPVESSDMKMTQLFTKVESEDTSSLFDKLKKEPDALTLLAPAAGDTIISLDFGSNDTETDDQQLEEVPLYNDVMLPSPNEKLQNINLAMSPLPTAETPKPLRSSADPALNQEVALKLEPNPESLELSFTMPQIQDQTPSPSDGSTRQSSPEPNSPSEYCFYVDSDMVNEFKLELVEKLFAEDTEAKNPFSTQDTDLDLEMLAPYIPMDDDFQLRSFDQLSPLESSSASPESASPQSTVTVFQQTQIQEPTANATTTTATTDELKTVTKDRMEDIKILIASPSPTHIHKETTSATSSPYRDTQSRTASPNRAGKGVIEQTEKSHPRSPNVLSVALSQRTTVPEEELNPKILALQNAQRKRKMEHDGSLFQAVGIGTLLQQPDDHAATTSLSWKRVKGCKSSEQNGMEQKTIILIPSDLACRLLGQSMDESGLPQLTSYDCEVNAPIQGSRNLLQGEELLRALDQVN
How it was run: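 Measures endogenous transcription-factor activity through cis-regulated reporter mRNA in HepG2. Cells dosed 24 h; transcripts quantified by RT-PCR with 6-FAM-labelled products separated by capillary electrophoresis; DMSO serves as negative control.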

[4] = target: Hepatocyte nuclear factor 6 (Homo sapiens) (UniProt Q9UBC0); assay: ATG_HNF6_CIS: Attagene CIS-FACTORIAL HepG2 Assay for human Hepatocyte Nuclear Factor 6 (HNF6) (AID 2282952); settings: HepG2 Attagene cis-factorial HNF6 reporter transcription; actives raise or lower the signal
Sequence of Hepatocyte nuclear factor 6 (Homo sapiens) (Q9UBC0 whole entry, looked up, the tested form may be a part): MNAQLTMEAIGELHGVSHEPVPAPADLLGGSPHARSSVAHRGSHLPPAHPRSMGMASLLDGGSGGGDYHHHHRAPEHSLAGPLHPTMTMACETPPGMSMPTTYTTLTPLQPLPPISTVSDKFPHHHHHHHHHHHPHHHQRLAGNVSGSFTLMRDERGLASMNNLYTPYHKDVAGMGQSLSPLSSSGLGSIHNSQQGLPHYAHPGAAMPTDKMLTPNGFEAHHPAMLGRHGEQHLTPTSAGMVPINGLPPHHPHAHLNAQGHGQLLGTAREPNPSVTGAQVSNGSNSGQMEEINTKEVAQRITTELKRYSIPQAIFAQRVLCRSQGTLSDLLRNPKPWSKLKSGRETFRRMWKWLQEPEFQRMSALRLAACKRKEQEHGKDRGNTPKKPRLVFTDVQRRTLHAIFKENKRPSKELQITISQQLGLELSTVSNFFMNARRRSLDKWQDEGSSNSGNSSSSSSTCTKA
How it was run: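 First, HepG2 cells were transfected with the multiplexed cis reporter library and dosed with chemical for 24 h. Next, RNA was reverse-transcribed, PCR-amplified and fluorescently labelled. Finally, HpaI-digested fragments were read by capillary electrophoresis.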

[5] = target: Heat shock factor protein 1 (Homo sapiens) (UniProt Q00613); assay: ATG_HSE_CIS: Attagene CIS-FACTORIAL HepG2 Assay for human Heat Shock Transcription Factor 1 (HSE) (AID 2282953); settings: HepG2 HSE cis-reporter, Attagene RNA transcription; actives raise or lower the signal
Sequence of Heat shock factor protein 1 (Homo sapiens) (Q00613 whole entry, looked up): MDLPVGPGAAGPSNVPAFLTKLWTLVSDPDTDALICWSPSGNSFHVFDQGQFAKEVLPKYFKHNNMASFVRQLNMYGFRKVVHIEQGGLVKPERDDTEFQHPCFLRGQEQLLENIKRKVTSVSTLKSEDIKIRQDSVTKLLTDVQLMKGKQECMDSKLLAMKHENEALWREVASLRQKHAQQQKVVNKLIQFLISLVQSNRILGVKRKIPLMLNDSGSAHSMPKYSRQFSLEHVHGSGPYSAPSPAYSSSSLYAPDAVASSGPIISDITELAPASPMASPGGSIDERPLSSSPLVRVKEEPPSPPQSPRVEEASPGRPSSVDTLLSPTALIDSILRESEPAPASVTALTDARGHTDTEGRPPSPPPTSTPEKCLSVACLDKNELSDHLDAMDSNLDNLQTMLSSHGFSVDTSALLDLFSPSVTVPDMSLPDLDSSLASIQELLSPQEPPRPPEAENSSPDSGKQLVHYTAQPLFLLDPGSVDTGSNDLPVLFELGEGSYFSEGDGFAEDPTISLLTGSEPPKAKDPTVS
How it was run: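 Reporter mRNA induction in HepG2 is measured 24 h after dosing, using transiently transfected multiplexed cis-regulated reporter units. Signal comes from capillary electrophoresis of labelled RT-PCR products, with DMSO as negative control.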

[6] = ATG_MRE_CIS: Attagene CIS-FACTORIAL HepG2 Assay for human Metal Responsive Element (MRE) (AID 2282954); settings: HepG2 MRE cis-reporter transcription, Attagene multiplex; actives raise or lower the signal
How it was run: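 Multiplexed cis-reporter assay in human HepG2 liver cells, 24 h incubation with test chemical. Reporter transcripts measured by RT-PCR and capillary electrophoresis; values from bidirectional curve fitting versus DMSO.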

[7] = ATG_PBREM_CIS: Attagene CIS-FACTORIAL HepG2 Assay for human Phenobarbital-responsive Enhancer Module (PBREM) (AID 2282955); settings: HepG2 PBREM cis-reporter, Attagene multiplexed transcription; actives raise or lower the signal
How it was run: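 Fluorescence of labelled reporter cDNA fragments, resolved by capillary electrophoresis, gives mRNA induction in transfected HepG2 cells treated for 24 h; DMSO serves as negative control and baseline.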

[8] = ATG_PXRE_CIS: Attagene CIS-FACTORIAL HepG2 Assay for human Pregnane X Receptor Element (PXRE) (AID 2282957); settings: HepG2 Attagene CIS-FACTORIAL PXRE reporter, mRNA; actives raise or lower the signal
How it was run: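 After a 24 h chemical incubation, total RNA from transfected HepG2 cells was reverse-transcribed and reporter cDNA amplified, FAM-labeled, HpaI-digested and sized by capillary electrophoresis. DMSO served as baseline for bidirectional curve fitting.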

[9] = ATG_PPRE_CIS: Attagene CIS-FACTORIAL HepG2 Assay for human Peroxisome Proliferator-activated Response Element (PPRE) (AID 2282958); settings: HepG2 PPRE cis-element reporter, Attagene transcription factor profiling; actives raise or lower the signal
How it was run: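 Cells are first transfected transiently with the multiplexed reporter library, then dosed for 24 h. Total RNA is reverse-transcribed, amplified, fluorescently end-labeled and HpaI-cut before capillary electrophoresis; activity is fitted bidirectionally against DMSO controls.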

[10] = ATG_RORE_CIS: Attagene CIS-FACTORIAL HepG2 Assay for human RAR-related Orphan Receptor Element (RORE) (AID 2282959); settings: HepG2 Attagene cis-factorial RORE reporter, mRNA; actives raise or lower the signal
How it was run: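 Cells were HepG2 carrying transfected cis-regulated reporter constructs, dosed for 24 hours. Total RNA was reverse-transcribed and reporter cDNA amplified, fluorescently labeled and sized by capillary electrophoresis. Activity was fitted bidirectionally relative to DMSO.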

[11] = ATG_Sox_CIS: Attagene CIS-FACTORIAL HepG2 Assay for human SRY-box transcription factor (SOX) (AID 2282960); settings: HepG2 Attagene cis-factorial SOX reporter, mRNA; actives raise or lower the signal
How it was run: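 Transient MRTU transfection of HepG2; 24 h compound incubation; TriZol RNA, oligo(dT) RT, PCR, 6-FAM primer extension, HpaI cut, CE. Bidirectional fit, DMSO = baseline.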

[12] = target: Transcription factor Sp1 (Homo sapiens) (UniProt P08047); assay: ATG_Sp1_CIS: Attagene CIS-FACTORIAL HepG2 Assay for human Specificity Protein 1 (Sp1) (AID 2282961); settings: HepG2 Sp1 cis-reporter transcription, actives raise or lower the signal
Sequence of Transcription factor Sp1 (Homo sapiens) (P08047 whole entry, looked up): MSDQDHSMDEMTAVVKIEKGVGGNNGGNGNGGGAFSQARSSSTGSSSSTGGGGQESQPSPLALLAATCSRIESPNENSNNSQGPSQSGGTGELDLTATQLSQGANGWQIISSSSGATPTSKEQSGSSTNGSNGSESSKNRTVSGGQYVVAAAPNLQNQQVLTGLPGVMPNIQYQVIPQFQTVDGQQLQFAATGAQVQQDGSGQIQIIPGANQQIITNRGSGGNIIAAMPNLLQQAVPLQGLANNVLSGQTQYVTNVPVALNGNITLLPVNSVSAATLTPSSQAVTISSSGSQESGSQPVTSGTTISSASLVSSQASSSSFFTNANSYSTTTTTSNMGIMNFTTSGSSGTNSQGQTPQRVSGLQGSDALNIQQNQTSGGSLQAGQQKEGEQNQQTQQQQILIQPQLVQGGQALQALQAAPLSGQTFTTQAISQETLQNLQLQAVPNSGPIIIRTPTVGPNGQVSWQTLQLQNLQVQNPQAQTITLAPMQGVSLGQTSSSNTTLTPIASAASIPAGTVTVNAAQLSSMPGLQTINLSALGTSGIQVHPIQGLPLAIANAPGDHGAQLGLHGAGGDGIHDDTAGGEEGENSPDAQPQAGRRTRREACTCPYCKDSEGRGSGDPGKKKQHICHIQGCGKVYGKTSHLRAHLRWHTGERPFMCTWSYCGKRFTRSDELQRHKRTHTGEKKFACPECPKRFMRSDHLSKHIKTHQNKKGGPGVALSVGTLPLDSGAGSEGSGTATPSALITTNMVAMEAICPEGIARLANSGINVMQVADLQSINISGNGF
How it was run: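 Endogenous Sp1 activity was gauged in human liver HepG2 cells bearing transfected reporter units under a cis-regulating promoter. After 24 h dosing, reporter mRNA was quantified by RT-PCR with capillary electrophoresis, and activity fitted bidirectionally versus DMSO.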

[13] = ATG_SREBP_CIS: Attagene CIS-FACTORIAL HepG2 Assay for human Sterol Regulatory Element Binding (SREBP) (AID 2282962); settings: HepG2 Attagene cis-factorial SREBP reporter, mRNA; actives raise or lower the signal
How it was run: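 Readout: fluorescent reporter-transcript peaks resolved by capillary electrophoresis after RT-PCR. Cells were human HepG2 carrying transfected cis-promoter reporter constructs, dosed for 24 h. Gain or loss of signal was fitted against DMSO controls.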

[14] = target: Signal transducer and activator of transcription 3 (Homo sapiens) (UniProt P40763); assay: ATG_STAT3_CIS: Attagene CIS-FACTORIAL HepG2 Assay for human Signal Transducer and Activator of Transcription 3 (STAT3) (AID 2282963); settings: HepG2, Attagene cis-factorial STAT3 reporter transcription; actives raise or lower the signal
Sequence of Signal transducer and activator of transcription 3 (Homo sapiens) (P40763 whole entry, looked up): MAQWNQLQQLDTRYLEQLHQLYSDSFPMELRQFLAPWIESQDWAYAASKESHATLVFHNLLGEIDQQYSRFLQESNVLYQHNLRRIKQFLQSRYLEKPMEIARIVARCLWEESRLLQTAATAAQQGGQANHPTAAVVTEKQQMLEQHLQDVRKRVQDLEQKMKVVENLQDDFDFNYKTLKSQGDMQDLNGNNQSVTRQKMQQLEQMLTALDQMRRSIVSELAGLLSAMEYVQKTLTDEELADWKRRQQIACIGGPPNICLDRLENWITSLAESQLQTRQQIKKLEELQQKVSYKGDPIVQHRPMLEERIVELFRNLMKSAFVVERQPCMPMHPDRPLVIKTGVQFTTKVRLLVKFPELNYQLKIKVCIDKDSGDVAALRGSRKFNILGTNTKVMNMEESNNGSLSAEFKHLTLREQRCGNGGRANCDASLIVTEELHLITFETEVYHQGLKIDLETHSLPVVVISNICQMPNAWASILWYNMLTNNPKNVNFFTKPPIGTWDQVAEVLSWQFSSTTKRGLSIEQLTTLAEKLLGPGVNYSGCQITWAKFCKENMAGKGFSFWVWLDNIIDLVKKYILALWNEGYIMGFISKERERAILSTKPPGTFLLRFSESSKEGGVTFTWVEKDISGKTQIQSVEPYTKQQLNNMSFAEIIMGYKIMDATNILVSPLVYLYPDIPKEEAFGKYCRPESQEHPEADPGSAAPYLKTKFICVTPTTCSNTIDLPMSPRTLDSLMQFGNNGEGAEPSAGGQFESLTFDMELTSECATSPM
How it was run: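 Cis-factorial format: endogenous transcription factors in HepG2 drive transfected reporter units. After 24 h treatment, reporter RNA was reverse-transcribed, amplified, FAM-labelled and HpaI-digested before CE analysis; activity scored in both directions against DMSO.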

[15] = ATG_TA_CIS: Attagene CIS-FACTORIAL HepG2 Assay for human TA Basal Promoter (AID 2282964); settings: HepG2 Attagene CIS-factorial TA basal promoter reporter; actives raise or lower the signal
How it was run: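 Cis-factorial format in HepG2: reporters report endogenous factors, not chimeric Gal4 fusions. After 24 h treatment, reporter transcripts were measured by RT-PCR-capillary electrophoresis fluorescence, analysed bidirectionally versus DMSO.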

[16] = ATG_TAL_CIS: Attagene CIS-FACTORIAL HepG2 Assay for human TAL Basal Promoter (AID 2282966); settings: HepG2 Attagene cis-factorial TAL promoter reporter; actives raise or lower the signal;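 note: background control endpoint measuring basal TAL promoter reporter mRNA not a specific factor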
How it was run: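 Basal-promoter background-control endpoint from a multiplexed HepG2 reporter panel. Cells were exposed 24 h, then reporter mRNA was read by RT-PCR/CE fluorescence and fitted in both directions relative to DMSO.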

[17] = ATG_TGFb_CIS: Attagene CIS-FACTORIAL HepG2 Assay for human Transforming Growth Factor (TGF) (AID 2282967); settings: HepG2 Attagene CIS TGFb reporter, mRNA transcription; actives raise or lower the signal
How it was run: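 Multiplexed cis-reporter HepG2 system, 24 h treatment; mRNA induction read by fluorescence after RT-PCR and CE; DMSO negative control, bidirectional curve fitting.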

[18] = ATG_VDRE_CIS: Attagene CIS-FACTORIAL HepG2 Assay for human Vitamin D Receptor Element (VDRE) (AID 2282968); settings: HepG2 VDRE cis-reporter transcription, actives raise or lower the signal
How it was run: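 Measures endogenous factor activity through cis-element-driven reporter transcripts in transiently transfected HepG2. Cells are treated 24 h; reporter mRNA is quantified by RT-PCR and capillary electrophoresis; fitting is bidirectional.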

[19] = target: Paired box protein Pax-6 (Homo sapiens) (UniProt P26367); assay: ATG_Pax6_CIS: Attagene CIS-FACTORIAL HepG2 Assay for human Paired Box 6 (PAX6) (AID 2282956); settings: HepG2 CIS-FACTORIAL PAX6 reporter transcription, RNA readout; actives raise or lower the signal
Sequence of Paired box protein Pax-6 (Homo sapiens) (P26367 whole entry, looked up): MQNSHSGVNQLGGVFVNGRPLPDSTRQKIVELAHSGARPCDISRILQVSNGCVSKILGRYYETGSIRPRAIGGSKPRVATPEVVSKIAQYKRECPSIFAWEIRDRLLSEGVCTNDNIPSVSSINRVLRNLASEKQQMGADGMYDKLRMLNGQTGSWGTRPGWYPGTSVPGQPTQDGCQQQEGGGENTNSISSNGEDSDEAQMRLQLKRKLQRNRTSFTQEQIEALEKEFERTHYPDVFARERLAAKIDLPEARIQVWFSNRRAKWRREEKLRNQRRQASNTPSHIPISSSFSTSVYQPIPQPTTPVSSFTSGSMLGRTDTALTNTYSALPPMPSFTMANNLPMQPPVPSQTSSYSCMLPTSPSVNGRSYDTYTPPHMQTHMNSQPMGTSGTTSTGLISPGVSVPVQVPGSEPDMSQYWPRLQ
How it was run: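 Readout: reporter transcript fluorescence after RT-PCR and capillary electrophoresis. Cells: HepG2, transiently transfected with cis-regulated MRTUs. Exposure 24 h. Gain or loss of signal fitted bidirectionally relative to DMSO.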

[20] = ATG_TCF_b_cat_CIS: Attagene CIS-FACTORIAL HepG2 Assay for human T-Cell-Factor with beta-catenin (TCF/b-cat) (AID 2282965); settings: HepG2 TCF/beta-catenin cis-reporter transcription, actives raise or lower the signal
How it was run: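 Endogenous TCF/LEF activity read as reporter transcript level via RT-PCR and capillary electrophoresis fluorescence in transfected HepG2, 24 h exposure; gain or loss of signal fitted against DMSO controls.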

CC[N+](CC)(CC)CC
outcome [1]: inactive
outcome [2]: inactive
outcome [3]: inactive
outcome [4]: inactive
outcome [5]: inactive
outcome [6]: inactive
outcome [7]: inactive
outcome [8]: inactive
outcome [9]: inactive
outcome [10]: inactive
outcome [11]: inactive
outcome [12]: inactive
outcome [13]: inactive
outcome [14]: inactive
outcome [15]: inactive
outcome [16]: inactive
AC50 [17]: 1.07 µM (active)
outcome [17]: inactive
outcome [18]: inactive

BrCC(Br)c1ccccc1 (stereo not drawn)
outcome [1]: inactive
outcome [2]: inactive
outcome [3]: inactive
outcome [4]: inactive
outcome [5]: inactive
outcome [6]: inactive
outcome [19]: inactive
AC50 [8]: 27.3 µM (active)
outcome [9]: inactive
outcome [10]: inactive
outcome [11]: inactive
outcome [12]: inactive
outcome [13]: inactive
outcome [14]: inactive
outcome [15]: inactive
outcome [16]: inactive
outcome [17]: inactive
outcome [18]: inactive

O=[N+]([O-])c1ccccc1O
outcome [1]: inactive
outcome [2]: inactive
outcome [3]: inactive
outcome [4]: inactive
outcome [5]: inactive
outcome [6]: inactive
outcome [7]: inactive
outcome [19]: inactive
outcome [10]: inactive
outcome [11]: inactive
outcome [12]: inactive
outcome [13]: inactive
outcome [14]: inactive
outcome [15]: inactive
outcome [20]: inactive
outcome [16]: inactive
outcome [17]: inactive

NNCCO
outcome [1]: inactive
outcome [2]: inactive
outcome [3]: inactive
outcome [4]: inactive
outcome [5]: inactive
outcome [6]: inactive
outcome [19]: inactive
outcome [8]: inactive
AC50 [10]: 25.4 µM (active)
outcome [11]: inactive
outcome [12]: inactive
outcome [13]: inactive
outcome [14]: inactive
outcome [15]: inactive
outcome [20]: inactive
outcome [17]: inactive
outcome [18]: inactive

C=CC(F)(C(F)(F)F)C(F)(F)C(F)(F)F (stereo not drawn)
outcome [1]: inactive
outcome [2]: inactive
outcome [3]: inactive
outcome [4]: inactive
outcome [5]: inactive
outcome [6]: inactive
outcome [7]: inactive
outcome [8]: inactive
outcome [9]: inactive
outcome [10]: inactive
outcome [11]: inactive
outcome [12]: inactive
outcome [13]: inactive
outcome [14]: inactive
outcome [15]: inactive
outcome [20]: inactive
outcome [16]: inactive
outcome [18]: inactive

CCC[CH2][Sn]([Cl])([Cl])[CH2]CCC
outcome [1]: inactive
outcome [2]: inactive
AC50 [3]: 1.24 µM (active)
outcome [4]: inactive
AC50 [5]: 0.818 µM (active)
AC50 [6]: 1.24 µM (active)
outcome [7]: inactive
AC50 [8]: 0.865 µM (active)
AC50 [9]: 0.0625 µM (active)
AC50 [10]: 0.584 µM (active)
AC50 [11]: 1.61 µM (active)
AC50 [12]: 0.966 µM (active)
AC50 [13]: 0.811 µM (active)
outcome [14]: inactive
outcome [15]: inactive
AC50 [20]: 1.82 µM (active)
outcome [17]: inactive
AC50 [18]: 1.24 µM (active)

CC(c1ccc(O)cc1)c1ccc(O)cc1
outcome [1]: inactive
outcome [2]: inactive
outcome [3]: inactive
outcome [4]: inactive
AC50 [5]: 168 µM (active)
AC50 [6]: 100 µM (active)
outcome [7]: inactive
outcome [19]: inactive
outcome [10]: inactive
outcome [11]: inactive
outcome [12]: inactive
outcome [13]: inactive
outcome [14]: inactive
outcome [15]: inactive
outcome [16]: inactive
outcome [17]: inactive
